Rows were chosen to be rich in hits. Some 19% of all compounds tested hit in one or more screens of this group.
HT1080NT lethal: kills 2HG-producing HT-1080-NT fibrosarcoma cells. HT-1080-NT fibrosarcoma viability, CellTiter-Glo ATP luminescence, 48 h. Potency, µM (titrated, usually from 46.1 µM), inactives show top-dose activity, negative = less viability, actives largely listed as cytotoxic. 360,000 tested, 1.6% active. AID 686970;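 note: NT is the 2HG producing partner of a matched IDH1 knockdown line; 0% = DMSO-treated cells and -100% = media-only wells without cells; nearly all actives have a fitted effect of over 55% in size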
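A 48-hour cytotoxicity screen used HT-1080-NT cells plated 2 hours before compound delivery. ATP-based CellTiter-Glo luminescence measured viability, normalized to DMSO and no-cell controls.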
KB-3-1 cytotox: kills parental KB-3-1 adenocarcinoma cells; 400,000 tested, 1.4% active; KB-3-1 viability, CellTiter-Glo ATP luminescence, 72 h; Potency, µM (highest dose often 46.1 µM), hits mostly cytotoxic; note: nearly all actives have a fitted effect of over 60% in size
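Multi-concentration cytotoxicity screen in KB-3-1 cells grown in DMEM lacking phenol red with 10% FBS. After 72 h at 37 °C with compound, ATP-dependent luminescence was recorded.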
DT40 TDP1 no CPT: qHTS for Inhibitors of human tyrosyl-DNA phosphodiesterase 1 (TDP1): qHTS in cells in absence of CPT | Potency, µM (top dose mostly 46.2 µM), without a hit: at the highest dose activity change, negative = growth inhibition, hits mostly inhibitors | DT40 Tdp1-/- hTDP1 cells, no CPT, ATP luminescence, 48 h | 420,000 tested, 15% active; note: nearly all actives have a fitted effect of over 55% in size
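Cells were dispensed at 400 per well, compounds added by pin tool, plates incubated ≥48 hr at 37 °C, then CellTiter-Glo added for 30 min at room temperature before luminescence reading. Line: DT40 Tdp1-/- complemented with hTDP1; camptothecin omitted.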
KB-V1 cytotox: KB-V1 MDR subline cytotoxicity | KB-V1 MDR cells viability, CellTiter-Glo, 72 h | Potency, µM (series often up to 46.1 µM), most hits filed as cytotoxic | 400,000 tested, 3.4% active | AID 1347076; note: nearly all actives have a fitted effect of over 60% in size
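Cytotoxicity via CellTiter-Glo luminescence after 72 h compound exposure at 37 degrees C. Cells: drug-selected KB-V1 line, DMEM phenol-red free plus 10% FBS. Compounds tested at multiple concentrations; normalized data fitted to concentration-effect curves.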
HT1080 IDH1KD tx: HT-1080 IDH1 knockdown cell toxicity (counter line). AID 686971. 360,000 tested, 2% active. HT-1080 IDH1 knockdown viability, ATP luminescence, 48 h. Potency, µM (highest dose often 46.1 µM), inactives show at the top dose activity, negative = toxicity, hits mostly cytotoxic;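 note: 0% = DMSO wells and -100% = cell-free medium wells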
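Luminescent ATP read-out (CellTiter-Glo, 10 min at room temperature) after 48 h compound exposure at 37 °C gave viability of IDH1-knockdown HT-1080 cells. Activity was normalised to DMSO and cell-free wells, then fitted as concentration-response curves.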
TDP1 cell CPT: DT40-hTDP1 cell growth loss with CPT | Potency, µM (top dose mostly 46.2 µM), inactives show at the highest dose activity change, negative = growth inhibition, usual class: inhibitors | 420,000 tested, 12% active | chicken DT40 Tdp1-/-;hTDP1 cells + 20 nM CPT, ATP luminescence, 48 h; note: nearly all actives have a fitted effect of over 55% in size
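Cell growth measured by CellTiter-Glo luminescence after a minimum 48 h, 37 C compound exposure with 20 nM CPT in Tdp1-knockout DT40 cells stably expressing hTDP1, seeded 400/well; qHTS titration format.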
The depositor's hits bear a star; i = inactive; ? = inconclusive; · = no result given; ! = not confirmed by another sample. Calls come from the whole dose curve; as a rule, active = well fitted curve in the direction sought with a large enough effect; inconclusive = small, poorly fitted or top-dose-only effect, or another doubt; inactive = no such curve, though single readings can be large; an effect the other way counts as inactive or inconclusive. Unless noted, % is set by controls: 0 for no effect and ±100 for the full control effect; potency is the fitted concentration of half-maximal effect.

SMILES	HT1080NT lethal	KB-3-1 cytotox	DT40 TDP1 no CPT	KB-V1 cytotox	HT1080 IDH1KD tx	TDP1 cell CPT
CCOC(=O)COc1c(OC)cc(Cl)cc1C1Nc2ccccc2C(=O)N1c1ccccc1 (stereo not drawn)	0.9%	i	-26.3%	i	-3.6%	-27.3%
Cc1cccc(NC(=O)CN2C(=O)c3cccnc3Oc3ccc(Cl)cc32)c1C	·	i	20.6µM*	i	·	-98.3%
Cn1c(=O)c2c(nc(Br)n2C/C=N/NC(N)=S)n(C)c1=O	-11.5%	i	?	i	?	20.6µM*
CCN(C(=O)C(C)Sc1ccc(S(=O)(=O)N2CCOCC2)cn1)c1ccccc1 (stereo not drawn)	9.8%	i	18.4µM*	i	-3.7%	?
O=C(CCc1nnc(-c2ccc(-c3ccccc3)cc2)o1)N1CCCCC1	-15.3%	i	20.6µM*	i	-9.7%	?
COc1ccccc1N1CCN(c2nc3c(C)cccn3c(=O)c2C=O)CC1	-15.4%	i	-26.0%	23.1µM*	?	-4.1%
CCCCN(C)c1c(C)nc2ccc(C(=O)N(CC)CCN(C)C)cn12	2.9%	i	-0.9%	i	8.0%	-19.1%
O=C(CN1CCN(c2ccc(Cl)cc2)CC1)Nc1ccc(Cl)c(C(F)(F)F)c1	·	i	16.4µM*	i	·	?
Cc1ccc(NC(=O)c2c(C)oc3ncn(CC(C)C)c(=O)c23)nc1	·	i	9.2µM*	i	·	13µM*
CCN(Cc1ccc(Br)s1)C(=O)CSc1nnc(C2CC2)n1C1CC1	0.3%	i	-19.6%	?	-7.7%	-10.0%
CCCCn1nnnc1C1(C)CCC(=O)N1CC1CCCCC1 (stereo not drawn)	10.6%	i	-18.7%	i	1.5%	-17.4%
O=C(NC(c1ccccc1)c1ccc2ccccc2n1)C1CCN(Cc2cccc(C(F)(F)F)c2)CC1 (stereo not drawn)	?	?	6.51µM*	?	14.6µM*	7.31µM*
O=C(NCCOc1ccccc1)C1CCC(=O)N(C2CCCCCC2)C1 (stereo not drawn)	-10.4%	i	-12.5%	?	0.3%	-12.4%
NC(=O)C1(N2CCCCC2)CCN(c2nc(-c3ccccc3)cs2)CC1	-19.7%	i	16.4µM*	i	-27.7%	20.6µM*
N#Cc1ccc(-c2nc3ccc(Cl)cn3c2Cc2cccc(Cl)c2)cc1	-19.1%	i	20.6µM*	i	-20.0%	?
COc1ccc(C2CCCCCN2C(=O)C2CCN(S(=O)(=O)c3cccc(C(C)=O)c3)CC2)cc1 (stereo not drawn)	-5.8%	i	?	18.4µM*	-3.3%	?
COc1cc(CC(=O)OCC(=O)Nc2ccc(N(C)C)cc2)cc(OC)c1OC	-1.9%	i	0.0%	i	0.0%	-21.4%
N#C/C=C(/N)N1CCN(c2ccc(Cl)c(Cl)c2)CC1	-4.3%	i	16.4µM*	i	-9.0%	?
CCOc1ccc2oc(=O)cc(CN3CCN(c4ccc(Cl)cc4)CC3)c2c1	·	·	25.9µM*	·	·	23.1µM*
CCOC(=O)c1cnc2cc(Cl)c(OC)cc2c1NCC1CCCO1 (stereo not drawn)	-3.5%	i	14.6µM*	?	-30.0%	?
O=C(COC(=O)CSc1ccc([N+](=O)[O-])cc1)NCCc1ccccc1	11.2%	i	7.6%	i	19.0%	-3.4%
CC(=O)N(C)N1c2ccccc2CCc2ccccc21	-9.4%	i	14.6µM*	i	1.7%	?
O=C(CCc1ccc(O)cc1)NN=Cc1ccc2c(c1)OCO2	?	?	?	i	5.8µM*	1.0%
